Measurements: PubChem BioAssay (Tox21)
Values joined by “and” are separate entries in the source; they are usually repeats but may differ in a detail not shown here. Identical values can stand only once. Inconclusive results are not listed. Active and inactive are the calls of the source. Calls come from the whole dose curve; as a rule, active = well fitted curve in the direction sought with a large enough effect in the repeat runs; inconclusive = weak or mixed curves; inactive = no such curve, though single readings can be large; an effect the other way counts as inactive or inconclusive.

Columns and labels:
[1] = Human pregnane X receptor (PXR) small molecule agonists, qHTS cell viability counter screen (AID 1346977); note: nearly all actives have a fitted effect of over 50% in size; for activity change, negative = cytotoxicity: % is set by controls: 0 for no effect and ±100 for the full control effect
In short: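 PXR-Luc HepG2 cells (2,000/well, 5% charcoal-stripped FBS) preincubated 5 hr, then exposed to compounds 24 hr at 37 C. Viability read in the same wells by CellTiter-Fluor fluorescence, reagent added at 23 hr, 1 hr incubation.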

[2] = Caspase-3/7 induction in HepG2 cells by small molecules, qHTS assay (AID 1346978); note: nearly all actives have a fitted effect of over 15% in size; for caspase activation: % is set by controls: 0 for no effect and ±100 for the full control effect
In short: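 Wild-type HepG2 cells, 2,000/well, settled 5 hr at 37 C and 5% CO2, then compound-treated for 17 hr; caspase-3/7 activity read by luminescent Caspase-Glo 3/7 after 30 min at room temperature.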

[3] = Caspase-3/7 induction in CHO-K1 cells by small molecules, qHTS cell viability counter screen (AID 1346979); note: nearly all actives have a fitted effect of over 35% in size; for activity change, negative = cytotoxicity: % is set by controls: 0 for no effect and ±100 for the full control effect
In short: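 Wild-type CHO-K1 cells (1,500/well) treated with compound after 5 h plating; after 16 h at 37C, viability read as CellTiter-Fluor fluorescence following 1 h reagent incubation, in the same wells as the caspase read.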

[4] = Caspase-3/7 induction in CHO-K1 cells by small molecules, qHTS assay (AID 1346980); note: nearly all actives have a fitted effect of over 15% in size; for caspase-3/7 activation: % is set by controls: 0 for no effect and ±100 for the full control effect
In short: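 Wild-type CHO-K1 cells exposed to compounds for 17hr at 37 C, 5% CO2. Caspase-3/7 activity then measured by Caspase-Glo 3/7 luminescence after 30min at room temperature.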

[5] = Caspase-3/7 induction in HepG2 cells by small molecules, qHTS cell viability counter screen (AID 1346981); note: nearly all actives have a fitted effect of over 30% in size
In short: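 Fluorescence read-out of live-cell protease activity (CellTiter-Fluor) after 1 hr with reagent. This was measured in the same wells as the caspase-3/7 luminescence, on HepG2 cells exposed to DMSO-dissolved compounds for 16 hr at 37 C.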

[6] = target: Nuclear receptor subfamily 1 group I member 2 (Homo sapiens) (UniProt O75469); assay: Human pregnane X receptor (PXR) small molecule agonists, qHTS assay (AID 1346982); note: nearly all actives have a fitted effect of over 35% in size
Sequence of Nuclear receptor subfamily 1 group I member 2 (Homo sapiens) (O75469 whole entry, looked up): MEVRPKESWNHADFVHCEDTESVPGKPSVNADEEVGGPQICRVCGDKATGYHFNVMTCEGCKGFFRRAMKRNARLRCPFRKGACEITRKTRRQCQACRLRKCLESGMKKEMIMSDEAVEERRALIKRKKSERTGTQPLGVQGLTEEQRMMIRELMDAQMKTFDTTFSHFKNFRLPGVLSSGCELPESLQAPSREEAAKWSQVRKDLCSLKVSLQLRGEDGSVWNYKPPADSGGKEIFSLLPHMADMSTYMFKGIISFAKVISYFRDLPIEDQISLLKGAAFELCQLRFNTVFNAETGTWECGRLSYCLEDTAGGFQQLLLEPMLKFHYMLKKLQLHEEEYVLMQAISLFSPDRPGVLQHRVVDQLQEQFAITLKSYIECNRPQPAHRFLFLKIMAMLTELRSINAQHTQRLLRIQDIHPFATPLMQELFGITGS
In short: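 HepG2 PXR-Luc reporter line, 5% charcoal-stripped FBS; 5 hr pre-incubation, compound (DMSO) 24 hr at 37 C/5% CO2; ONE-Glo 30 min RT; luminescence read-out.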

[7] = target: Cytochrome P450 2D6 (Homo sapiens) (UniProt P10635); assay: Cytochrome P450 Family 2 Subfamily D Member 6 (CYP2D6) small molecule antagonists: luciferase reporter qHTS assay (AID 1671196); note: nearly all actives have a fitted effect of over 50% in size
Sequence of Cytochrome P450 2D6 (Homo sapiens) (P10635 whole entry, looked up): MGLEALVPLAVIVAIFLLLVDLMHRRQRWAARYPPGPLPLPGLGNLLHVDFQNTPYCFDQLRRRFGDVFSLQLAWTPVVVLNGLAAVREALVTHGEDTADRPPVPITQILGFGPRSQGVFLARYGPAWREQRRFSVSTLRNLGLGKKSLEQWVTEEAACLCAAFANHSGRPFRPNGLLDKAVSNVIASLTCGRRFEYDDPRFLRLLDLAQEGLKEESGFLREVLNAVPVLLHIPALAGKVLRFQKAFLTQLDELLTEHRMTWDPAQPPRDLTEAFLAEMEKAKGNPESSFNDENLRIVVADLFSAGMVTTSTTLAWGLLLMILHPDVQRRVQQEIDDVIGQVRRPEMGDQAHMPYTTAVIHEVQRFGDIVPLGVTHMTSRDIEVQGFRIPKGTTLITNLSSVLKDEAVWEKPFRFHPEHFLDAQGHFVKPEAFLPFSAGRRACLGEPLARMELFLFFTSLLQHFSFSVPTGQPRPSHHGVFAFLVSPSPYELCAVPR
In short: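 Luminogenic proluciferin substrate, CYP2D6 enzyme; 10 min RT preincubation with compound, NADPH regeneration system added, 1 h RT. Stop/detection reagent, 20 min RT, luminescence read (RLU). Signal proportional to CYP activity.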

[8] = target: Nuclear receptor subfamily 1 group I member 2 (Homo sapiens) (UniProt O75469); assay: Human pregnane X receptor (PXR) activation by small molecules, qHTS assay (AID 1346985); note: nearly all actives have a fitted effect of over 40% in size
In short: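 DPX-2 cells (HepG2 co-transfected with a PXR response element and a CYP3A4-promoter luciferase construct) were seeded at 2,000 per well, rested 5 hr at 37C, then exposed to DMSO-dissolved compounds for 24 hr. Activation was read as luciferase luminescence.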

[9] = target: Nuclear receptor subfamily 1 group I member 2 (Rattus norvegicus) (UniProt Q9R1A7); assay: Rat pregnane X receptor (rPXR) activation by small molecules, qHTS assay (AID 1346983); conditions: rPXR luciferase reporter cells, One-Glo luminescence, 24 h; max activation: hits give high values; note: nearly all actives have a fitted effect of over 20% in size
Sequence of Nuclear receptor subfamily 1 group I member 2 (Rattus norvegicus) (Q9R1A7 whole entry, looked up): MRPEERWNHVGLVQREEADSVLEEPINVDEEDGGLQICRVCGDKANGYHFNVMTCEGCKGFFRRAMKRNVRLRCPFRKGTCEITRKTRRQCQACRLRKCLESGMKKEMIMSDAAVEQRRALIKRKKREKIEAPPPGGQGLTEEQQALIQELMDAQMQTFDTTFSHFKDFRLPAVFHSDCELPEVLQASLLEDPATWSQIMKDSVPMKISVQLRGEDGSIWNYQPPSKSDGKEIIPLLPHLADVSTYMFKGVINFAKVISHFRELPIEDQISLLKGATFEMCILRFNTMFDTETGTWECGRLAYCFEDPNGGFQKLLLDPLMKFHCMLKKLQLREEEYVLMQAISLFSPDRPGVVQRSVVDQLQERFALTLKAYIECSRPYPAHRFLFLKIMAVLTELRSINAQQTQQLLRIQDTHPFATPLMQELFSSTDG
In short: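 Cell-based rPXR activation assay: rPXR cells, 2,000 per well, rested 5hr at 37 C, then exposed to compounds in DMSO for 24 hr at 37 C. Luciferase activity read by One-Glo luminescence after 30 min at room temperature.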
Potency is the fitted concentration of half-maximal effect.

Cc1cc(CCN2CCN(c3nsc4ccccc34)CC2)cc2c1NC(=O)CC2(C)C
active: Potency [1] 27.3 µM | Potency [3] 24.3 µM | Potency [5] 61.1 µM | Potency [6] 19.3 µM | Potency [7] 17.8 µM
inactive: Potency [2] | Potency [4]

COc1cc(-c2ccc(N=C=O)c(OC)c2)ccc1N=C=O
inactive: Potency [1] | Potency [2] | Potency [3] | Potency [4] | Potency [5] | Potency [6] | Potency [7]

C=CC(=O)OCC(CO)(COC(=O)C=C)COC(=O)C=C
active: Potency [1] 17.8 µM and 21.7 µM | Potency [2] 19.4 µM and 24.3 µM | Potency [3] 2.74 µM and 6.11 µM | Potency [4] 2.44 µM and 6.11 µM | Potency [5] 17.3 µM and 21.7 µM | Potency [7] 40.1 µM and 63.3 µM

COc1ccc(CN2CCN(C(c3ccc(F)cc3)c3ccc(F)cc3)CC2)c(OC)c1OC
active: Potency [1] 26.6 µM | Potency [3] 26.6 µM | Potency [5] 26.6 µM | Potency [7] 4.9 µM
inactive: Potency [2] | Potency [4] | Potency [8]

O=C(OCC(COC(=O)c1ccccc1)(COC(=O)c1ccccc1)COC(=O)c1ccccc1)c1ccccc1
inactive: Potency [1] | Potency [2] | Potency [3] | Potency [4] | Potency [5] | Potency [6] | Potency [7]

Clc1ccc2n[nH]nc2c1
inactive: Potency [1] | Potency [2] | Potency [3] | Potency [4] | Potency [5] | Potency [6] | Potency [7]

CCCCCCCC/C=C\CCCCCCCCOCCO
active: Potency [1] 15.9 µM | Potency [3] 35.5 µM | Potency [5] 35.5 µM | Potency [6] 3.98 µM
inactive: Potency [2] | Potency [4] | Potency [7]

CC(NN)c1ccccc1 (stereo not given)
inactive: activity change, negative = cytotoxicity [1] 0.166% [at 19 µM] | caspase activation [2] -0.345% [at 19 µM] | activity change, negative = cytotoxicity [3] 6.27% [at 19 µM] | caspase-3/7 activation [4] 2.13% [at 19 µM] | activity change, negative = cytotoxicity [5] 2.61% [at 19 µM] | activation [6] 7.91% [at 19 µM]
active: Potency [7] 15.1 µM

CCC1=C[C@@H]2CN(C1)Cc1c([nH]c3ccccc13)[C@@](C(=O)OC)(c1cc3c(cc1OC)N(C)[C@H]1[C@@](O)(C(=O)OC)[C@H](OC(C)=O)[C@]4(CC)C=CCN5CC[C@]31[C@@H]54)C2
active: Potency [1] 13.3 µM | Potency [3] 0.668 µM | Potency [5] 13.3 µM | Potency [9] 3.55 µM | Potency [8] 8.91 µM
inactive: Potency [2] | Potency [4] | Potency [7]

CCCCN1CCCC[C@H]1C(=O)Nc1c(C)cccc1C
active: Potency [7] 0.617 µM
inactive: Potency [1] | Potency [2] | Potency [3] | Potency [4] | Potency [5]

CC(C)(C)C1CCC(CC2=C(O)c3ccccc3C(=O)C2=O)CC1 (stereo not given)
inactive: Potency [2] | Potency [4] | Potency [7]
active: Potency [1] 10.6 µM | Potency [3] 9.44 µM | Potency [5] 11.9 µM | Potency [6] 29.8 µM

C=CC(=O)OCC(CO)(COCC(COC(=O)C=C)(COC(=O)C=C)COC(=O)C=C)COC(=O)C=C
active: Potency [1] 3.03 µM | Potency [2] 6.04 µM | Potency [3] 0.76 µM | Potency [4] 480 nM | Potency [5] 3.81 µM | Potency [6] 1.91 µM | Potency [7] 15.7 µM

CSc1ccc(C(=O)c2[nH]c(=O)[nH]c2C)cc1
inactive: Potency [1] | Potency [2] | Potency [3] | Potency [4] | Potency [5] | Potency [6] | Potency [7]

O=C(O)c1cc(O)c2c(c1)C(=O)c1cccc(O)c1C2=O
active: Potency [1] 25.1 µM | Potency [3] 35.4 µM | Potency [5] 44.6 µM
inactive: Potency [2] | Potency [4] | Potency [6] | Potency [7]

Cc1nc(-c2ccc3c(c2)CCN(CCC2CCC(NC(=O)/C=C/c4ccc(F)cc4)CC2)CC3)no1 (stereo not given)
inactive: Potency [1] | Potency [2] | Potency [4] | Potency [5] | Potency [6] | Potency [7]
active: Potency [3] 6.87 µM

CNc1ccc(O)cc1
active: Potency [1] 61 µM | Potency [3] 13.7 µM | Potency [5] 54.4 µM | Potency [7] 12.6 µM
inactive: Potency [2] | Potency [4]

CCC(C)Nc1ccc(NC(C)CC)cc1 (stereo not given)
active: Potency [1] 12.4 µM | Potency [3] 17.6 µM | Potency [5] 27.8 µM | Potency [7] 2.88 µM
inactive: Potency [2] | Potency [4]

CCC(N)(CO)CO
inactive: Potency [1] | Potency [2] | Potency [3] | Potency [4] | Potency [5] | Potency [6] | Potency [7]

O=C1CCCCCN1SSN1CCCCCC1=O
inactive: Potency [1] | Potency [2] | Potency [4] | Potency [5] | Potency [7]
active: Potency [3] 54.5 µM

O=C(O)c1c(Cl)cccc1Cl
inactive: Potency [1] | Potency [2] | Potency [3] | Potency [4] | Potency [5] | Potency [6] | Potency [7]

CCN(C(=O)N(CC)c1ccccc1)c1ccccc1
inactive: Potency [1] | Potency [2] | Potency [3] | Potency [4] | Potency [5] | Potency [7]
active: Potency [6] 30.6 µM

CCCCCCCCCCCCCC[P+](CCCC)(CCCC)CCCC (tested in a mixture with another compound)
active: Potency [1] 12.3 µM | Potency [2] 27.5 µM | Potency [3] 7.74 µM | Potency [5] 24.5 µM | Potency [6] 7.74 µM | Potency [7] 0.113 µM
inactive: Potency [4]
